Target: PPP2R2B
Assay: pooled miR-30 sensor sort-seq; sequence = guide strand
Details: shRNA
Further: reference of the scale not given here.

Sequence	sensor-assay potency score (higher = more potent)
TATTTCTAAACTCTTCAGGTAA	-0.582
TTCATAGAGGGAACACAGCTTG	-0.115
TAGAGGGAACACAGCTTGCTGC	-0.62

Target: PPP2R4
Assay: as above
Details: shRNA

Sequence	sensor-assay potency score (higher = more potent)
TTTTGGAATGATGAAGTTCTGA	-0.939
TTCTCATCCACAAAGTGTCTGG	-0.351
TTCATCTCGGTAATAAACAGGA	0.112
TATTTGGTCATCCACCCGGAGC	-1.25
TTTGGAATGATGAAGTTCTGAG	-0.0141
TTTAATCTGAACAGCAATGAGG	-0.87
TGGAACTGTGTGGATCTCCTTT	-1.01
TTTAGGTAAACAGCCACCTCAG	-0.616
TTGAAGACAATAGCTATTTGGT	-0.254
TTGAAGTGCTGGATCACAGGGA	1.03
TCTGCTTCCTCGGAGACTCTGT	0.193
TTGAGGGTAAGGATGAATCCGA	-0.403

Target: PPP3R1
Assay: as above
Details: shRNA

Sequence	sensor-assay potency score (higher = more potent)
TAGCCTTTTAATTTCATCCGCA	0.489
TTATCTGCATTTATTATGGTTT	-0.79
AATATAGCCATCTTTATCCATG	-1.54
TTTGCTGTAACTGTGTATCTTT	0.559
TTTGTCTACAATTTGCTGTAAC	-1.15
TTTTTGTGGATATCTAGGCCAC	-0.626
TTTTGTCTACAATTTGCTGTAA	-0.67
TCTCCTTTGACACTGAACTGAG	-0.401
TTCAATAACACTTAGTTGGCTT	0.15
TTAAATCTCTTTCCTAGCCTTT	-0.556
TTACTCGCTGTACTAAAGGATT	-1.35
TAAAATCACAACTAGCACTTAA	-0.328

Target: PPY
Assay: as above
Details: shRNA

Sequence	sensor-assay potency score (higher = more potent)
TCCTCTTTGTGTCTTTTCCCAT	-1.36
ATCTACGGAGATCAGCTGCATA	-1.14
TATCTACGGAGATCAGCTGCAT	0.435
TACTGGGCCATCTGCTCTGGTG	-1.25
AGCATGTTGATGTATCTACGGA	-1.31
TGTTGATGTATCTACGGAGATC	-1.64
ATCAGCTGCATACTGGGCCATC	-1.61
TGTATCTACGGAGATCAGCTGC	0.303
TCTGGTGTGGCATTGTCCCCTG	0.0817
TGTAGTAACAGAGCCACGCAGG	-1.22
TGATGTATCTACGGAGATCAGC	-1.04
TAACAGAGCCACGCAGGTGGAC	-1.08

— the OligoGym collection
